Source: PubChem BioAssay (National Center for Advancing Translational Sciences (NCATS))
HCV inh: qHTS Assay for Inhibitors of Hepatitis C Virus (HCV). Potency, µM (highest dose often 41.8 µM), without a hit: at the top dose activity change, negative = inhibition, hits mostly inhibitors. Huh7.5.1 HCVcc-Cre infection, luciferase reporter, 44 h. AID 651820, 2012. 340,000 tested, 3.4% active; further: potency means the concentration at half of the fitted maximal effect
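1,000 cells/well; 4 h culture; + compound; + HCVcc-Cre (~0.5 moi); 44 h; luciferase substrate, RT 15 min; read 15 sec.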
Pf growth 96h: Primary qHTS for delayed death inhibitors of the malarial parasite plastid, 96 hour incubation; P. falciparum luciferase reporter growth, 96 h; Potency, µM (series often up to 28.7 µM), without a hit: at the top dose activity change, negative = inhibition, hits mostly inhibitors; AID 504834, 2011; 320,000 tested, 6.9% active; further: potency means the concentration at half of the fitted maximal effect
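Parasite growth measured via integrated firefly luciferase reporter in P. falciparum. Infected erythrocytes at 2% hematocrit, 0.05% parasitemia final were treated 96 hours at 37 C under 5% CO2, and luminescence was read.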
HCMV inh: qHTS Assay for inhibitors of the human cytomegalovirus (HCMV); HFF cells, HCMV-luciferase reporter, 72 h; active compounds read low; 410,000 tested, 4.5% active; activity change, negative = inhibition, % at 57.5 µM; in the data active means activity change below about -60%; inconclusive means no clear call, values can overlap the other calls; inactive means above about -39%
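Cell-based, HFFs, 1000 cells/well, 16 h 37C; cpds in DMSO + HCMV-luc, MOI 1 PFU/cell; 72 h 37C; OneGlo luminescence after 5 min RT; norm. to buffer vs Salinomycin 10uM.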
LASV entry inh: qHTS for Inhibitors of binding or entry into cells for Lassa Virus; Lassa virus pseudotype entry inhibition, cell reporter; Potency, µM (top dose mostly 37.9 µM), for the others: at the highest dose activity change, negative = inhibition, actives largely listed as inhibitors; 300,000 tested, 1.2% active; AID 540256, 2011; calls by dose curve; tested in HEK293 cells; further: potency means the concentration at half of the fitted maximal effect; nearly all actives have a fitted effect of over 50% in size
Pf growth 48h: Primary qHTS for delayed death inhibitors of the malarial parasite plastid, 48 hour incubation | AID 504832, 2011 | 310,000 tested, 5.9% active | Potency, µM (doses to about 28.7 µM), for the others: at the top dose activity change, negative = inhibition, usual class: inhibitors | P. falciparum luciferase growth in erythrocytes, 48 h; further: potency means the concentration at half of the fitted maximal effect
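Compounds are pin-transferred into medium, infected erythrocytes (2% hematocrit, 0.1% parasitemia final) are added, and plates sit one parasite generation at 37 C in 5% CO2. Detection reagent is then added and luminescence measured.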
MARV entry inh: qHTS for inhibitors of binding or entry into cells for Marburg Virus; 300,000 tested, 1.8% active; Marburg virus pseudotyped entry inhibition, cell reporter; Potency, µM (series often up to 37.8 µM), for the others: top-dose activity change, negative = inhibition, most hits filed as inhibitors; calls by dose curve; tested in HEK293 cells; further: potency means the concentration at half of the fitted maximal effect
Starred values were filed as active, the others as inactive; i = inactive; ? = inconclusive; · = no result shown; [ ] = another dose, or the depositor's remark. Hits are enriched below; roughly 14% of the tested compounds scored in any of these assays. Unless noted, the call rests on the fitted dose curve; in most records, active means well fitted inhibition curve with a large enough effect; inconclusive means small, poorly fitted or top-dose-only effect, or another doubt; inactive means no such curve, though single readings can be large or run the other way. On the % scale 0 is the no-effect control and ±100 the full control effect.

SMILES	HCV inh	Pf growth 96h	HCMV inh	LASV entry inh	Pf growth 48h	MARV entry inh
COC(=O)C1=C(C)NC(C)=C(C(=O)OC(C)C)[C@H]1c1cccc2nonc12	·	2.6µM*	·	·	4.5µM*	·
CCCC(c1nnnn1Cc1ccc(OC)cc1)N1CCC(C(N)=O)CC1 (configuration not stated)	22%	5%	-2	15%	-23%	4%[46.1 µM]
CCOC(=O)c1cccc(NS(=O)(=O)c2c(C)nc3sc(C)cn3c2=O)c1	·	·	-13	16%[46.1 µM]	·	·
CCc1ccccc1NC(=O)CSc1nncn2c1cc1oc(C)cc12	·	·	-25	26%[46.1 µM]	·	·
O=S(=O)(NCCSc1nnnn1-c1ccccc1)c1ccc(F)cc1	·	·	-61*	-23%[46.1 µM]	·	-17%[46.1 µM]
Cc1cc(C(F)(F)F)nc(SCC(=O)Nc2ccccc2)n1	-2%	9%	-9	16%	-11%	23%
CCOc1ccc2nc(NC(=O)CSC3=NCCS3)sc2c1	8.9µM*	·	-34	?	?	?
CCc1cccc(NC(=O)C2CCCN2S(=O)(=O)c2ccc3nc(-c4ccccc4)[nH]c3c2)c1 (configuration not stated)	·	·	-60*	-24%[46.1 µM]	·	·
OC(c1cc(-c2cccc(Cl)c2)nc2ccccc12)C1CCCCN1 (configuration not stated)	?	·	-98*	?	·	11µM*
CC(C)CNC(=O)c1ccc(COc2ccc(Cl)cc2Cl)o1	13µM*	0%	-14	11µM*	?	-17%
COc1ccc(NC(=O)CSc2nc(C)cc(C)c2C(=O)Nc2ccccc2OC)cc1	·	·	1	-6%[46.1 µM]	·	-9%[46.1 µM]
Cc1ccc(OCC(O)CNC2CCCC2)c(C)c1 (configuration not stated)	-27%	13µM*	89	·	?	·
COc1ccc(C(=O)OCc2ccccc2F)cc1S(=O)(=O)N1CCCC1	?	13µM*	-97*	-11%	9.3µM*	?
O=C(O)c1cccc(N/N=C/c2ccc(-c3ccccc3)cc2)c1	3%	331%	109	8.9µM*	i	?
Fc1cccc(-c2cc3nc4c(c(N5CCOCC5)n3n2)CCCC4)c1	3.5µM*	?	66	-3%	8.3µM*	?
CCO[C@H]1OC(C(=O)N2CCN(Cc3ccccc3)CC2)=C[C@@H](c2ccccc2)[C@@H]1CCCO	-23%	?	-15	·	?	·
COc1cc(C(=O)NCC2CCCO2)cc(OC)c1OC (configuration not stated)	19%	?	74	?	18%	15%
O=C(CSC1=NCCS1)N1CCN(c2ccc(Cl)cc2)CC1	?	13%	-82*	-12%	1%	-24%[46.1 µM]
CN(C[C@H](c1ccccc1)N(C[C@H](Cc1ccccc1)N(CCc1ccccc1)N=O)N=O)N=O	-23%[8.37 µM]	12µM*	-26	·	?	·
Cn1cnc(S(=O)(=O)N2CCC[C@@H]2c2noc3ccccc23)c1	·	·	-5	·	·	·
CCc1nc2ccc(C(=O)NCCCN3CCCC3=O)cn2c1N(C)C(=O)C1CCCCC1	·	·	5	·	·	·
CCOC(=O)c1cccc(NC(=O)C2CCCN(c3nnc(C)c4c(C)n(-c5ccccc5)nc34)C2)c1 (configuration not stated)	·	·	3	2%[46.1 µM]	·	·
CCc1nc2c(OCC(=O)C(C)(C)C)cccn2c1N(C)C(=O)c1ccco1	·	·	4	·	·	·
CCOc1cc(/C=N\Nc2ncc(F)c(N3CCOCC3)n2)ccc1Oc1nc(Cl)ncc1F	10µM*	1.9µM*	-73*	?	1.7µM*	?
O=C(Nc1ccccc1Cl)C(=O)c1cn(CC(=O)N2CCOCC2)c2ccccc12	-11%	12µM*	71	·	139%	·
SMILES	HCV inh	Pf growth 96h	HCMV inh	LASV entry inh	Pf growth 48h	MARV entry inh
Fc1ccc(N/N=C(/c2ccccc2)c2ccccn2)cc1	?	5.2µM*	-61*	9%	?	5%
CCC(C)Sc1ccc(-c2nc3cnccn3c2NC2CCCCC2)cc1 (configuration not stated)	?	7.4µM*	12	·	7.4µM*	·
CC(=O)Nc1ccc(N/C=C/C(=O)c2ccc(C)o2)cc1	17%	·	-27	20%	34%	?
CCCCSc1cnn(-c2ccccc2)c(=O)c1SCCCC	?	12µM*	?	0%	12µM*	?
Cn1c(C(=O)NCc2ccccc2F)cc2oc3ccccc3c21	·	·	-63*	·	·	?
CC(C)(C)n1nnnc1C(c1cccc(C#N)c1)N1CCC(Cc2ccccc2)CC1 (configuration not stated)	?	·	28	?	2.6µM*	?
CCSc1nc2c([nH]c3ccccc32)c(=O)n1-c1cccc(OC)c1	·	·	-63*	?	·	·
CC(=O)c1ccc(N(C(=O)Cc2c[nH]c3ccccc23)C(C(=O)NC2CCCCC2)c2cccs2)cc1 (configuration not stated)	?	29%	94	?	3.7µM*	-19%
COc1ccc(S(=O)(=O)Nc2cc(C)c(O)c(S(=O)(=O)c3ccccc3)c2)cc1	6%	29%	-4	7%	5%	?
O=C(c1ccc(Cl)c(S(=O)(=O)N2CCOCC2)c1)N(Cc1ccco1)Cc1cccs1	?	2.6µM*	-9	?	?	?
O=C1NC(=NCc2ccccc2)S/C1=C/c1ccc(O)cc1	?	?	-62*	?	?	?
CC(OC(=O)CCCN=C1NS(=O)(=O)c2ccccc21)C(=O)Nc1ccccc1F (configuration not stated)	2%	12%	-7	11%	4%	?
C=CCCC1CN(Cc2ccc(OC)cc2)S(=O)(=O)c2c(Oc3ccc(C(C)C)cc3)cccc2O1 (configuration not stated)	·	·	-9	·	·	·
